Experimental data from the supplement of paper PMC9694430.

Key:
Assay in all cases: thermal shift delta Tm vs DMSO control; higher = stronger stabilization (binding)
Details in all cases: 12.5 µM; protein concentration 2 µM
LOC_OS02G45750-cb003 = tested on: LOC_OS02G45750-cb003
Procedure, shortened: (§1)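 The melting temperature shift given here is a triplicate mean, measured against protein that received only DMSO. Melting temperatures came from Boltzmann fits of differential scanning fluorimetry data on E. coli-expressed, purified rice kinase domain constructs. Each 19.5 μl well contained 2 μM kinase, 100 mM potassium phosphate pH 7.5, 150 mM NaCl, 10% glycerol, 5 × SYPRO Orange and compound in DMSO. Plates were scanned from 25°C to 95°C at 0.05°C/s.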

LOC_OS02G54510-cb004 = tested on: LOC_OS02G54510-cb004
Procedure, shortened: as §1

LOC_OS03G04050-cb001 = tested on: LOC_OS03G04050-cb001
Procedure, shortened: as §1

LOC_OS03G12390-cb001 = tested on: LOC_OS03G12390-cb001
Procedure, shortened: as §1

LOC_OS03G27990-cb004 = tested on: LOC_OS03G27990-cb004
Procedure, shortened: as §1

LOC_OS03G50450-cb001 = tested on: LOC_OS03G50450-cb001
Procedure, shortened: as §1

LOC_OS03G50810-cb003 = tested on: LOC_OS03G50810-cb003
Procedure, shortened: as §1

LOC_OS04G35114-cb001 = tested on: LOC_OS04G35114-cb001
Procedure, shortened: as §1

LOC_OS04G38480-cb003 = tested on: T1, LOC_OS04G38480-cb003
T1 sequence (whole entry): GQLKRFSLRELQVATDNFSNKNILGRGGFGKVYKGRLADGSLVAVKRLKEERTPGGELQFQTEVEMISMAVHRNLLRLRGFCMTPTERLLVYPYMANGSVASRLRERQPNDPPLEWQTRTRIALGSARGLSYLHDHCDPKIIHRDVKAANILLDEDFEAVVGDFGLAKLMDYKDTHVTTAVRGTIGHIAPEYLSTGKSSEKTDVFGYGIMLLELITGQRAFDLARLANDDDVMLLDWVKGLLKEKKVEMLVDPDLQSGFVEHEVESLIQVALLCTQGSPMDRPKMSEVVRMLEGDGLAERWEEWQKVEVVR
Procedure, shortened: as §1

LOC_OS04G41100-cb001 = tested on: T2, LOC_OS04G41100-cb001
T2 sequence (whole entry): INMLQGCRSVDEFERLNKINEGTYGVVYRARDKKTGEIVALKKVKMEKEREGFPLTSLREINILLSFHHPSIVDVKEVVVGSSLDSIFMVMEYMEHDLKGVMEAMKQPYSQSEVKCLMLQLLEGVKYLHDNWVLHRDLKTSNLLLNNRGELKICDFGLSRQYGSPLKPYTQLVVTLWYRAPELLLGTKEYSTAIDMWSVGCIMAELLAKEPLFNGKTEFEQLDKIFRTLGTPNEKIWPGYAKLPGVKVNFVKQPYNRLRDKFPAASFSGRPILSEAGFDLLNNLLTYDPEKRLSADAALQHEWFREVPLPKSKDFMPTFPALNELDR
Procedure, shortened: as §1

LOC_OS04G57630-cb004 = tested on: LOC_OS04G57630-cb004
Procedure, shortened: as §1

LOC_OS05G07850-cb002 = tested on: LOC_OS05G07850-cb002
Procedure, shortened: as §1

LOC_OS05G16824-cb004 = tested on: LOC_OS05G16824-cb004
Procedure, shortened: as §1

LOC_OS05G28520-cb001 = tested on: LOC_OS05G28520-cb001
Procedure, shortened: as §1

LOC_OS05G30820-cb001 = tested on: LOC_OS05G30820-cb001
Procedure, shortened: as §1

LOC_OS05G43570-cb004 = tested on: LOC_OS05G43570-cb004
Procedure, shortened: as §1

LOC_OS06G16330-cb003 = tested on: LOC_OS06G16330-cb003
LOC_OS06G16330-cb003, sequence (as listed by the source): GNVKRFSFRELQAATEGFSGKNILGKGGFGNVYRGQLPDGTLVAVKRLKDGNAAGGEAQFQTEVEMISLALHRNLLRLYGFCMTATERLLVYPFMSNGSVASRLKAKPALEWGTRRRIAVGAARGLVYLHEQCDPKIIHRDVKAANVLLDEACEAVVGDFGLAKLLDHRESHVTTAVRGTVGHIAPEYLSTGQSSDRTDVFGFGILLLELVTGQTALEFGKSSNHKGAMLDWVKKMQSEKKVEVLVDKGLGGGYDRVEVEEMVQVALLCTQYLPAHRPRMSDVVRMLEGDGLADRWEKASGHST
Procedure, shortened: as §1

LOC_OS06G22820-cb001 = tested on: T3, LOC_OS06G22820-cb001
T3 sequence (whole entry): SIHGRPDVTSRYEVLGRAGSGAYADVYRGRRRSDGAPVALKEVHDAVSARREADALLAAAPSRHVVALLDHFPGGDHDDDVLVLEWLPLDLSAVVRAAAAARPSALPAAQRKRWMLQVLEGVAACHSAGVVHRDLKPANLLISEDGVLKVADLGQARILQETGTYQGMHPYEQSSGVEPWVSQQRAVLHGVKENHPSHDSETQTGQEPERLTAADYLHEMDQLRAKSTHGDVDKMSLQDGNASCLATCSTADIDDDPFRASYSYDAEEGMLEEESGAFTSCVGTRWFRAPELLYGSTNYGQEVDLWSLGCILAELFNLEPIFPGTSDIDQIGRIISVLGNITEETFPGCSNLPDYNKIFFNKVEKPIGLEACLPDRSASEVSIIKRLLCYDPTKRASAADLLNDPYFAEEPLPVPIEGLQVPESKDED
Procedure, shortened: as §1

LOC_OS07G06570-cb004 = tested on: LOC_OS07G06570-cb004
Procedure, shortened: as §1

LOC_OS07G07230-cb001 = tested on: LOC_OS07G07230-cb001
Procedure, shortened: as §1

| Compound | thermal shift delta Tm (LOC_OS02G45750-cb003) [°C] | thermal shift delta Tm (LOC_OS02G54510-cb004) [°C] | thermal shift delta Tm (LOC_OS03G04050-cb001) [°C] | thermal shift delta Tm (LOC_OS03G12390-cb001) [°C] | thermal shift delta Tm (LOC_OS03G27990-cb004) [°C] | thermal shift delta Tm (LOC_OS03G50450-cb001) [°C] | thermal shift delta Tm (LOC_OS03G50810-cb003) [°C] | thermal shift delta Tm (LOC_OS04G35114-cb001) [°C] | thermal shift delta Tm (LOC_OS04G38480-cb003) [°C] | thermal shift delta Tm (LOC_OS04G41100-cb001) [°C] | thermal shift delta Tm (LOC_OS04G57630-cb004) [°C] | thermal shift delta Tm (LOC_OS05G07850-cb002) [°C] | thermal shift delta Tm (LOC_OS05G16824-cb004) [°C] | thermal shift delta Tm (LOC_OS05G28520-cb001) [°C] | thermal shift delta Tm (LOC_OS05G30820-cb001) [°C] | thermal shift delta Tm (LOC_OS05G43570-cb004) [°C] | thermal shift delta Tm (LOC_OS06G16330-cb003) [°C] | thermal shift delta Tm (LOC_OS06G22820-cb001) [°C] | thermal shift delta Tm (LOC_OS07G06570-cb004) [°C] | thermal shift delta Tm (LOC_OS07G07230-cb001) [°C] |
| --- | --- | --- | --- | --- | --- | --- | --- | --- | --- | --- | --- | --- | --- | --- | --- | --- | --- | --- | --- | --- |
| Fc1ccc2[nH]ccc2c1-c1nc(N2CCOCC2)c2sc(CN3CCN(CC4CC4)CC3)cc2n1 | 0 | -0.03 | 0.21 | 0.01 | 0 | -0.17 | 1.38 | 0.63 | 0.91 | 0.18 | -0.15 | 2.07 | -1.52 | 0.19 | 0.44 | 0.12 | -0.11 | 0.53 | 0.96 | 0.95 |
| Cn1cc(-c2ccc(F)c(C(F)(F)F)c2)nc1C1CCN(c2ncnc3[nH]ncc23)CC1 | 0.33 | 0.45 | 0.47 | -0.18 | 0.44 | 0.81 | 0.37 | 0.97 | 0.91 | 0.15 | 0.14 | 0.42 | -7.63 | 0.22 | 0.54 | 0.45 | 0.11 | 0.36 | 0.72 | 0.63 |
| NC(=O)c1ccc(N(C(N)=O)c2c(F)cccc2F)nc1-c1ccc(F)cc1F | -0.83 | -0.06 | 0.39 | -0.04 | 0.18 | 0.14 | 0.25 | 0.57 | -0.04 | 0.38 | 0.21 | -0.33 | -5.64 | 0.58 | 0.41 | 0.22 | -0.58 | 0.8 | 1.05 | 0.18 |
| CC1Oc2cc(cnc2N)-c2c(nn(C)c2C#N)CN(C)C(=O)c2ccc(F)cc21 (stereo not given) | 1.05 | 0.8 | 0.3 | 6.42 | 0.12 | -0.13 | 0.66 | 0.69 | 2.3 | 0.38 | 0.38 | 2.16 | -1.64 | 0.23 | 0.66 | 0.83 | 10.9 | 0.16 | 0.86 | 0.75 |
| C[C@@H](Oc1cc(-c2cnn(C3CCNCC3)c2)cnc1N)c1c(Cl)ccc(F)c1Cl | 5.46 | 0.63 | 0.35 | 1.31 | 0.48 | 0.08 | 2.49 | 5.73 | 3.79 | 0.57 | 3.33 | 9.7 | 4.65 | 0.26 | 0.39 | 0.21 | 10.8 | 0.95 | 0.69 | 0.31 |
| C=CCc1ccc(O)c(-c2ccc(O)c(CC=C)c2)c1 [Honokiol] | -0.57 | 0.26 | 0.72 | -0.04 | 0.52 | 0.5 | 0.47 | 0.36 | 1.32 | 0.48 | 0.34 | 0.49 | 1.45 | 0.24 | 0.69 | 0.62 | 0.47 | 0.7 | 0.49 | -0.78 |
| Cc1ccc(NC(=O)c2cccc(C(C)(C)C#N)c2)cc1Nc1ccc2ncn(C)c(=O)c2c1 | 1.15 | 1.43 | 0.45 | 0.66 | 0.38 | 0.1 | 0.54 | 0.51 | 0.88 | 0.24 | 0.41 | 0.77 | -1.17 | 0.69 | 0.63 | 0.64 | 0.8 | 0.86 | 0.75 | 0.34 |
| CCOc1cc(C(=O)N2CCC(N3CCN(C)CC3)CC2)ccc1Nc1ncc2c(n1)N(C1CCCC1)c1ccccc1C(=O)N2C | 0.51 | -0.24 | 0 | -0.16 | 0.03 | 0.49 | 0.18 | 0.47 | 1.8 | 0.13 | -0.22 | 1.11 | 0.71 | 0.22 | 0.32 | 0.17 | 0.04 | 0.34 | 0.95 | -0.25 |
| COc1ccc(-c2cc3c(C)nc(N)nc3n([C@H]3CC[C@H](OCCO)CC3)c2=O)cn1 | 0.52 | 0.05 | 0.5 | 0.41 | 0.17 | 0.14 | 0.45 | 0.77 | 1.08 | 0.32 | 0.78 | 0.06 | -1.05 | 0.57 | 0.75 | 0.65 | -0.03 | 0.69 | 1.04 | 0.01 |
| CC(C)CC(=O)Nc1n[nH]c2c1CN(C(=O)C1CCN(C)CC1)C2(C)C | 0.62 | 0.36 | 0.36 | 0.64 | 0.15 | 0.29 | 1.12 | 0.47 | 0.59 | 3.27 | 0.48 | 0.58 | 0.18 | 0.19 | 0.53 | 0.86 | -0.05 | 3.38 | 0.44 | 0.05 |
| C[C@]1(O)C[C@@H](c2nc(-c3ccc4ccc(-c5ccccc5)nc4c3)c3c(N)nccn32)C1 [Linsitinib (OSI-906)] | 0.76 | 0.75 | 0.57 | 0.37 | 0.12 | 0.28 | 0.6 | 3.89 | 1.28 | 0.85 | 0.91 | 1.48 | 1.1 | 0.92 | 0.67 | 0.81 | 0.92 | 0.94 | 1.13 | 0.34 |
| C[C@H](CN(C)C)Oc1nc(Nc2cc3cccc(Cl)c3cn2)cnc1C#N | 2.56 | 0.35 | 0.34 | 1.56 | 0.61 | 0.13 | 1.33 | 1.48 | 1.13 | 0.28 | -0.04 | 5.49 | 3.41 | 0.32 | 0.46 | 0.43 | 1.98 | 0.49 | 0.8 | 0.34 |
